EWS-Fli block: blocks EWS/Fli oncoprotein-driven transcription; A673 NR0B1-luciferase reporter, viability-normalised; inhibition, % at 12.6 µM; actives 0.67% (n = 350,000);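 active = mean inhibition of at least 50% after viability correction, with every replicate also passing that limit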;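 also: firefly luciferase signal divided by Alamar Blue viability fluorescence both relative to DMSO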
LGR2 antag: blocks bursicon-induced cAMP signaling via Drosophila LGR2. HEK293 LGR2, CRE-luciferase, bursicon-stimulated, 4 h. inhibition, % at 9.99 µM. actives 0.35% (n = 380,000). AID 720647;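 active = drop in luminescence signal, shown as inhibition above about 50% in the replicate tests, limit read from the data, passing the limit was not always enough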;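 also: agonist challenge used bursicon conditioned medium at about half maximal strength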
LMP1 NFkB inh: inhibitors of Epstein-Barr LMP1-induced NF-kappaB reporter. AID 504558. LMP1-induced NF-kappaB luciferase reporter cells, luminescence. actives 0.69% (n = 350,000). inhibition, % at 12.5 µM; in the data active = inhibition above about 41%;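 also: 0% = neutral control wells and 100% = reference inhibitor control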
TROY NFkB inh: TROY signaling inhibition; Q293 LMP1-TROYcd NF-kB luciferase reporter, 4 h; inhibition, % at 10 µM; actives 0.98% (n = 360,000);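 active = compounds whose plate-normalised and pattern-corrected inhibition of the luciferase reporter signal at the single screening dose is 50% or more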
TWEAK Fn14 block: TWEAK-Fn14 signaling inhibition. TWEAK-stimulated Fn14 reporter cells, luciferase luminescence, 8 h. inhibition, % at 10 µM. actives 2% (n = 360,000); in the data active = inhibition above about 50%
An asterisk follows results filed as active; ? = inconclusive; / = no result shown. Only some compounds are listed: those with a hit (about 2.5% of all), similar ones and a draw of the others.

SMILES	EWS-Fli block	LGR2 antag	LMP1 NFkB inh	TROY NFkB inh	TWEAK Fn14 block
O=C(c1ccncc1)N1CCc2ccccc2C1	2	-1	1	2	4
O=C(N/C(=C/c1ccc(Br)cc1)C(=O)N1CCOCC1)c1ccc(Br)o1	/	-10	61*	-2	-14
CC(=O)/C=C/c1ccccc1O	5	2	52*	-1	5
COc1ccc(C(=O)NCCCNC(=O)c2cc3ccccc3[nH]2)cc1OC	7	-11	75*	16	-3
C/C=C/c1ccc([C@H]2[C@@H](CO)N(C(=O)CN(C)C)C23CN(C(=O)C2CCCCC2)C3)cc1	-7	11	/	/	/
CC(=O)Nc1cccc(NC(=O)CSc2nc(C3CC3)nc3ccccc23)c1	9	-12	23	9	31
C[C@H]1CCCCO[C@@H](CN(C)C(=O)CCCN(C)C)[C@@H](C)CN([C@@H](C)CO)C(=O)c2cc(NS(C)(=O)=O)ccc2O1	-2	-23	/	/	/
CN1c2ccc(C#Cc3cccnc3)cc2[C@H]2[C@H](CCN2C(=O)C2CCCC2)[C@H]1CO	1	-1	/	/	/
CCOc1ccc(C(=O)Nc2nnc(SCC(=O)NCC3CCCO3)s2)cc1 (configuration not stated)	65*	78*	61*	36	69*
COc1ccc(NC(=O)C2(C)Cc3c(-c4ccc5c(c4)OCO5)ccnc3O2)cc1 (configuration not stated)	53*	-1	/	19	-9
Cc1cc(NC(=O)CCCS(=O)(=O)c2nc(-c3cccs3)cc(C(F)(F)F)n2)no1	/	24	0	66*	60*
Cc1ccc(NC(=O)C2C3C=CC4(O3)C2C(=O)N(CCCN2CCOCC2)C4C(=O)NC2CCCCC2)cc1Cl (configuration not stated)	-5	4	-4	1	1
COc1ccc(CN(C)C[C@@H]2OCCCC[C@@H](C)Oc3ccc(NC(=O)Nc4ccc(C(F)(F)F)cc4)cc3C(=O)N([C@@H](C)CO)C[C@@H]2C)cc1	70*	/	/	/	/
CC(=O)Nc1cccc(-c2ccnc3c2CC(C)(C(=O)Nc2ccc(Cl)cc2)O3)c1 (configuration not stated)	62*	-19	/	7	-12
COc1ccc(C(C#N)=C2C=CC(=NO)C(C)=C2Cl)cc1	11	6	-2	-4	25
O=C(c1ccc(Cl)nc1)N1CCc2ccccc2C1	/	11	-4	/	79*
O=C(NC1(Cc2ccccc2)CCN(Cc2ccc(-c3ccccc3)cc2)C1=O)c1ccccc1 (configuration not stated)	-6	56*	-11	62*	59*
COc1ccccc1NC(=O)COC(=O)C1CC(=O)N(c2ccc3c(c2)OCCO3)C1 (configuration not stated)	14	-8	2	20	64*
Oc1cccc(-c2nc3c4c(ncn3n2)-c2ccccc2CC42CCCC2)c1	14	?	15	41	71*
C[C@H](CO)N1C[C@H](C)[C@@H](CN(C)Cc2ccccc2)OCCCC[C@H](C)Oc2ccc(NC(=O)Nc3ccc(C(F)(F)F)cc3)cc2C1=O	10	0	/	/	/
CCOCCOC(=O)C1=C(C)N(C)C(=O)NC1c1ccccc1Cl (configuration not stated)	/	/	3	/	53*
C[C@H]1CCCCO[C@H](CN(C)C(=O)NC2CCCCC2)[C@@H](C)CN([C@@H](C)CO)C(=O)c2cc(NC(=O)c3ccccc3)ccc2O1	12	19	/	/	/
COc1ccc2c3c(n(C)c2c1)[C@H](CO)N(C(=O)Cc1ccccc1)CC31CN(C(=O)Cc2ccccc2)C1	35	-14	/	/	/
CCCC#Cc1ccc2c(c1)O[C@@H](CN(C)C(=O)c1cnccn1)[C@@H](C)CN([C@@H](C)CO)S2(=O)=O	54*	-28	/	/	/
COCC(=O)Nc1ccc2c(c1)C(=O)N(C)C[C@@H](OC)[C@H](C)CN(Cc1ccccn1)[C@H](C)CO2	-5	2	/	/	/
SMILES	EWS-Fli block	LGR2 antag	LMP1 NFkB inh	TROY NFkB inh	TWEAK Fn14 block
CN(C)C(=O)C[C@H]1CC[C@H](NC(=O)C2CC2)[C@@H](CO)O1	-11	5	/	/	/
Cc1ccc(S(=O)(=O)Nc2ccc3c(c2)CC(=O)N([C@H](C)CO)C[C@@H](C)[C@H](CN(C)C(=O)Nc2cccc4ccccc24)O3)cc1	2	-14	/	/	/
O=C(Nc1ccc2c(c1)OCO2)c1cc(C2CCCCN2C(=O)CCc2ccccc2)on1 (configuration not stated)	2	5	/	-13	9
CCC(=O)N(C)C[C@H]1Oc2ncc(C#CCC(C)C)cc2C(=O)N([C@H](C)CO)C[C@@H]1C	-25	-14	/	/	/
Cc1noc(C)c1S(=O)(=O)N(C)C[C@H]1OCCCC[C@@H](C)Oc2ccc(NC(=O)C3CCCCC3)cc2C(=O)N([C@@H](C)CO)C[C@H]1C	10	7	/	/	/
CCOc1ccc(CNc2ccc(N3CCCC3)cc2)cc1	-13	/	9	40	55*
COc1ccc(-c2cn(CC[C@@H]3CC[C@H](NC(=O)NC(C)C)[C@@H](CO)O3)nn2)cc1	6	-11	/	/	/

Screens (PubChem BioAssay)
